Screens: PubChem BioAssay, National Center for Advancing Translational Sciences (NCATS)
Compounds with a hit are over-represented: about 12% of the library has one in this group of screens.
JMJD2A Tudor: JMJD2A Tudor domain (human) inhibition; O75164; AlphaScreen JMJD2A-Tudor / H3K4me3 peptide binding; Potency, µM (top dose mostly 114 µM), actives largely listed as inhibitors; hit rate 4.4% among 390,000; AID 504339; note: nearly all actives have a fitted effect of over 50% in size
L3MBTL1 inh: inhibitors of human L3MBTL1 | Q9Y468 | AlphaScreen L3MBTL1–H3K9me1 peptide binding | Potency, µM (top dose mostly 57.1 µM), most hits filed as inhibitors | hit rate 0.66% among 230,000 | AID 485360; note: nearly all actives have a fitted effect of over 60% in size
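First, the protein-peptide complex forms for 30 min at room temperature (L3MBTL1 50 nM, biotinylated H3K9me1 peptide 75 nM). Next, compounds are pin-transferred and incubated 30 min. Finally, AlphaScreen beads are added and read after 30 min.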
BAZ2B inh: blocks human BAZ2B. AlphaScreen BAZ2B-H3K14Ac peptide displacement. AID 504333. Q9UIF8. hit rate 4.4% among 360,000. Potency, µM (doses to about 114 µM), usual class: inhibitors; note: nearly all actives have a fitted effect of over 60% in size
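BAZ2B (50 nM) with biotin-H3(5-23)K14Ac peptide (50 nM) in PBS pH 7.4, 0.01% Tween-20, preformed 30 min, then compound 30 min at room temperature; top concentration 110uM. AlphaScreen streptavidin donor/nickel chelate acceptor beads (10 ug/mL final), 20 min dark, signal read.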
G9a inh: G9a (human) methyltransferase inhibition; G9a H3K9 monomethylation, AlphaScreen, 2 h; Potency, µM (series often up to 102 µM), actives largely listed as inhibitors; hit rate 8.8% among 350,000; AID 504332; note: nearly all actives have a fitted effect of over 75% in size
Target sequence (Q96KQ7 913-1193 limits assumed): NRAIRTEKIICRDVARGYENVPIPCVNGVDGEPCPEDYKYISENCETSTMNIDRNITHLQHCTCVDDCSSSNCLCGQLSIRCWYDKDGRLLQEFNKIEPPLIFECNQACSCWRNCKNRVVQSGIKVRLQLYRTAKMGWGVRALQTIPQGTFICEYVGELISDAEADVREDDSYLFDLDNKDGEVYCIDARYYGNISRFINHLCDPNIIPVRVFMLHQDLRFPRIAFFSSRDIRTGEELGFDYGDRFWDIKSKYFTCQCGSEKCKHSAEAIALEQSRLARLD
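Quantitative HTS format: methyltransferase activity on a biotin-tagged H3K9 peptide is measured by AlphaScreen, using a rabbit anti-monomethyl-H3K9 antibody with streptavidin donor and anti-IgG acceptor beads. Final levels are 20 nM enzyme, 500 nM peptide, 20 uM SAM; 2 h RT.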
HP1b binding inh: inhibitors of HP1-beta chromodomain binding to methylated histone tails. P83916. AlphaScreen HP1-beta / biotin-H3K9me3 peptide binding. Potency, µM (titrated, usually from 114 µM), hits mostly inhibitors. hit rate 0.56% among 390,000. AID 540317; note: nearly all actives have a fitted effect of over 70% in size
Target sequence (P83916 whole entry, looked up): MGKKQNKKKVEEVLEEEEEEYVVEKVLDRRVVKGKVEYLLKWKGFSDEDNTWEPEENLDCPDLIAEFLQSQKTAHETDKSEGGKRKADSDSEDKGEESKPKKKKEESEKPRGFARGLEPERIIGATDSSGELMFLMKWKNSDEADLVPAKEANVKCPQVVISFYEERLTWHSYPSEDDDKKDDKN
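Compound inhibition of the preformed complex between 50 nM HP1-beta and 50 nM biotinylated H3K9me3 peptide was read by AlphaScreen. Buffer was PBS pH 7.4 with 0.01% Tween-20. Incubations ran 30 min at room temperature, with 10 ug/mL donor/acceptor beads.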
Sfp inh: inhibitors of Bacillus subtilis Sfp phosphopantetheinyl transferase; Potency, µM, actives largely listed as inhibitors; Q9F4F7; Biochemical Sfp PPTase activity, qHTS; hit rate 3.5% among 310,000; AID 1490;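 note: the enzyme is Sfp with the accession as filed and its product quenches rhodamine fluorescence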
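Fluorescence-quenching assay with 15 nM Sfp, 5 uM rhodamine-CoA and 12.5 uM BHQ-2-labelled ybbR peptide in pH 7.6 Hepes/MgCl2 buffer. Enzyme was pre-incubated with compound for 15 min at room temperature. Rate was taken from the 30-min fluorescence change (525/598 nm).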
Hits are given with their value; n = inactive; u = inconclusive; x = no result shown; [ ] = remark or other dose. Calls come from the whole dose curve; as a rule, active = well fitted curve in the direction sought with a large enough effect; inconclusive = small, poorly fitted or top-dose-only effect, or another doubt; inactive = no such curve, though single readings can be large; an effect the other way counts as inactive or inconclusive.

SMILES	JMJD2A Tudor	L3MBTL1 inh	BAZ2B inh	G9a inh	HP1b binding inh	Sfp inh
COc1ccc(C(=O)Nc2ccc(/C(C)=N/NC(=O)c3ccncc3)cc2)cc1	x	x	50.1µM	22.4µM	x	50.1µM
Cc1cc(C)cc(OCC(=O)N(Cc2ccc(N(C)C)cc2)C2CCS(=O)(=O)C2)c1 (stereo unspecified)	63.1µM	n	39.8µM	n	u	n
c1ccc(-c2nc(-c3ccccn3)nc(-c3ccccn3)n2)nc1	n	x	n	n	n	u
Cc1ccc(/C=N/NS(=O)(=O)c2ccccc2)o1	n	n	n	n	n	n
COc1ccc(-c2c3c(=O)n(C)c(=O)n(C)c3c3n2-c2ccccc2NC3c2ccco2)cc1 (stereo unspecified)	n	x	n	n	n	x
Cc1cc(NC(=O)CSc2nnc(Cc3cccn3C)n2CCc2ccccc2)no1	n	n	u	n	n	n
Cc1nn(CCC(=O)Nc2ccc(Cl)cc2)c(C)c1S(=O)(=O)N1CCCCC1	n	x	n	n	n	x
COc1ccc(NS(=O)(=O)c2cc3c(cc2C)N(C(C)=O)CCO3)c(OC)c1	n	n	n	n	n	n
COc1ccc(C2NC(=S)N(c3ccccc3)C(C)=C2C(=O)Nc2ccccc2)cc1 (stereo unspecified)	n	x	n	u	n	89µM
CC(=O)c1ccc(NC(=O)c2cccc(N3C(=O)c4ccccc4C3=O)c2)cc1	n	x	n	79.4µM	n	n
Cc1ccc(-n2cc(C(=O)OCc3ccc(Cl)cc3)c3ccccc3c2=O)cc1	n	x	n	n	n	x
Cn1cccc1/C=N/NC(=O)c1cc2ccccc2cc1O	u	x	28µM	n	u	n
CC1C2(C)OC(=N)C(C#N)(C(C)O2)C1(C#N)C#N (stereo unspecified)	n	n	n	70.8µM	n	n
CCN(CC(=O)Nc1ccccc1C(F)(F)F)C(=O)c1cc(-c2cccs2)nn1-c1ccccc1	n	x	n	x	n	n
CCC(C(=O)Nc1cc(C)ccc1OC)n1nnc(C(=O)OC)c1C(=O)OC (stereo unspecified)	n	x	n	n	n	x
Cc1cc(Br)ccc1NC(=S)Nc1cccc([N+](=O)[O-])c1	n	n	n	45µM	n	u
O=C1NCCNC(=O)c2ccccc2OCCOc2ccccc21	n	n	n	n	n	n
O=C(c1ccccc1)N1N=C(c2ccc(F)cc2)CC1(O)C(F)(F)F (stereo unspecified)	n	x	n	u	n	n
COc1ccc(CC(=O)NCC(c2ccc(N(C)C)cc2)N2CCOCC2)cc1OC (stereo unspecified)	n	x	n	n[12.7 µM]	n	x
CCOC(=O)c1ccc(CC(=O)c2oc3cc(O)ccc3c2C)o1	u	n	u	u	n	u
COc1ccc([C@H]2C(C#N)=C([S-])N[C@](C)(O)[C@@H]2[n+]2ccccc2)cc1	56µM	n	n	14µM	n	25µM
Cc1ccc(OCC(=O)NCC(c2ccc(Cl)cc2)N2CCCCC2)cc1 (stereo unspecified)	n	x	n	n	n	x
Cc1ccc(S(=O)(=O)Nc2ccc(N3CCCCC3)cc2)cc1	u	n	35.5µM	22.4µM	u	n
O=C(Oc1ccc(C(=S)N2CCCCC2)cc1)c1ccccc1	n	n	n	35µM	u	22µM
C/C(=N/NC(=O)CNC(=O)/C=C/c1ccco1)c1ccc(Cl)cc1	n	u	56µM	n	n	u
SMILES	JMJD2A Tudor	L3MBTL1 inh	BAZ2B inh	G9a inh	HP1b binding inh	Sfp inh
Fc1ccc(-n2c(Cc3cccs3)n[nH]c2=S)cc1Cl	n	n	n	1.8µM	n	n
CCOC(=O)c1c(CSC(=N)N)n(-c2ccc(Br)cc2)c2cc(Br)c(OC(C)=O)cc12	n	n	u	71µM	n	u
Cc1ccc(C2CC(=O)NC(SCc3ccccc3)=C2C#N)o1 (stereo unspecified)	u	17.8µM	31.6µM	u	n	u
CCCCn1c(-c2csc(CCC)c2)n[nH]c1=S	u	n	n	8.91µM	n	u
COc1ccc2cc(C#N)c(=O)oc2c1	x	x	x	x	x	n
Cc1ccc(OCC(=O)Nc2nnc(SCc3cc(=O)n4cccc(C)c4n3)s2)cc1	u	x	n	n	n	x
Cc1cc2ccccc2nc1-c1ccccc1F	n	x	x	x	n	x
Cc1ccccc1NC(=S)c1nc2ccccc2[nH]1	u	u	11.2µM	n	n	n
Cc1nn(C)c2c1c(C(F)(F)F)cc(=O)n2CC(=O)NCCC(C)C	n	x	n	n	n	x
O=C(CN1CCN(c2ccc(F)cc2)CC1)Nc1ccccc1[N+](=O)[O-]	u	n	u	n	50µM	n
CCc1ccc(-n2c(N3CCN(c4cccc(C)c4C)CC3)nc3ccccc3c2=O)cc1	n	x	x	n	n	x
COc1ccc(-c2oc3ncn4nc(COc5cccc(C)c5C)nc4c3c2-c2ccc(OC)cc2)cc1	n	x	n	n	n	x
Cc1ccc(C(=O)CSc2ncnc3ccccc23)o1	n	n	n	25.1µM	n	u
Cc1nc(NC2CCCCC2)c2nc(-c3ccccc3)n(C(C)CN(C)C)c2n1 (stereo unspecified)	x	x	x	x	x	n
CNc1ccc(S(=O)(=O)NCC(=O)NCCCc2ccccc2)cc1[N+](=O)[O-]	u	x	50.1µM	39.8µM	n	n
O=C(NCc1ccncc1)/C(=C\c1ccc(F)cc1)NC(=O)c1ccccc1	n	n	n	n	n	n
